Measurements from ChEMBL document CHEMBL2218924, “A broad activity screen in support of a chemogenomic map for kinase signalling research and drug discovery” (Biochem J, 2013).

What was measured:
[1] = target: T1, Testis-specific serine/threonine-protein kinase 1 (Homo sapiens) (UniProt Q9BXA7); conditions: at 1 µM
T1 sequence (whole entry): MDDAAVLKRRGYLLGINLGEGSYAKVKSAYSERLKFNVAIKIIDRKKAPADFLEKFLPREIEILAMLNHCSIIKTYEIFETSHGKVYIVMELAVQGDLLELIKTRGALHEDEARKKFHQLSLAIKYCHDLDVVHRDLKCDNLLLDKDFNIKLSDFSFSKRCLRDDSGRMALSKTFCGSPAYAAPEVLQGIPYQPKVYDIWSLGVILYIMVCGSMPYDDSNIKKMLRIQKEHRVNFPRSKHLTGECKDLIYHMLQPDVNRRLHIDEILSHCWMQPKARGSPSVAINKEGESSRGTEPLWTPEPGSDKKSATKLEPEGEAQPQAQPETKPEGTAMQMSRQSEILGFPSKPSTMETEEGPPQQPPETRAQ

[2] = target: T2, Testis-specific serine/threonine-protein kinase 2 (Homo sapiens) (UniProt Q96PF2); conditions: at 10 µM
T2 sequence (whole entry): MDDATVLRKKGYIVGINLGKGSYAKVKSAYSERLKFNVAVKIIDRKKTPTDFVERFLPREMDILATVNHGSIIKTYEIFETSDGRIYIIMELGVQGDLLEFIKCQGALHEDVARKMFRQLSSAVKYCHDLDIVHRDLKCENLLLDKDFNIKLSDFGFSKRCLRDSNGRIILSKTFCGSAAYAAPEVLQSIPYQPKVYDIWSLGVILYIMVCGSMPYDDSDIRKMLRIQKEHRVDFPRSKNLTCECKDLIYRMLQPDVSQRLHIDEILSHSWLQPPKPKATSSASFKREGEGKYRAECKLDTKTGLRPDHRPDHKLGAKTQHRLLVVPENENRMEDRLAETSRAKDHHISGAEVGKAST

[3] = target: Angiopoietin-1 receptor (Homo sapiens) (UniProt Q02763); conditions: at 10 µM
Chain of Angiopoietin-1 receptor (Homo sapiens) (Q02763 whole entry): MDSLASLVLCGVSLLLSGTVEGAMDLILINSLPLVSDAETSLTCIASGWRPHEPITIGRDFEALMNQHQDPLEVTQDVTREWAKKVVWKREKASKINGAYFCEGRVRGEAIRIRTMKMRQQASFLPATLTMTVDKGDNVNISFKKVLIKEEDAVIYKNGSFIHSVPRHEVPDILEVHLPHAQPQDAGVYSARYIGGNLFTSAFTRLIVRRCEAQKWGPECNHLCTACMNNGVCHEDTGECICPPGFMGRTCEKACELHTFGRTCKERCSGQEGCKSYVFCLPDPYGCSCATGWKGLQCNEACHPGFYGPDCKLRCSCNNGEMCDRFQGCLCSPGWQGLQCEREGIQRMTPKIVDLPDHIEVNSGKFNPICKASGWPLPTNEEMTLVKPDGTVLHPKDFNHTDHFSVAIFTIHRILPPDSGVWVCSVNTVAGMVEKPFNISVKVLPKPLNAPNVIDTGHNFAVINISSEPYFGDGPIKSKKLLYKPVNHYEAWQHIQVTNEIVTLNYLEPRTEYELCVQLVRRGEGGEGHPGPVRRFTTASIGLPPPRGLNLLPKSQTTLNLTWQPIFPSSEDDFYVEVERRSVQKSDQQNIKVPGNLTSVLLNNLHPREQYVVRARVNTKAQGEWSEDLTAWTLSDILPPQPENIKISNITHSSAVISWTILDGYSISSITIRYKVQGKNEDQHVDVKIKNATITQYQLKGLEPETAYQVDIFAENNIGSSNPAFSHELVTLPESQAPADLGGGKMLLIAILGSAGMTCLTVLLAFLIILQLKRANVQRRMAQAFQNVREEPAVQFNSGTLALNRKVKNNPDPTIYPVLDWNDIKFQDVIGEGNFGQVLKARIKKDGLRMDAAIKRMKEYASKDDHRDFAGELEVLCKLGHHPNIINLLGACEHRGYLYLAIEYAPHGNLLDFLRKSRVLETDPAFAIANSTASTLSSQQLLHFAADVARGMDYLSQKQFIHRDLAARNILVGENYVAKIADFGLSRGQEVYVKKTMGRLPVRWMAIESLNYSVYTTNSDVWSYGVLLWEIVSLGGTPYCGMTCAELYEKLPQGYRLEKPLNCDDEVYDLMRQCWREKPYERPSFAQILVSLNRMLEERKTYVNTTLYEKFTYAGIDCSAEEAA

[4] = target: High affinity nerve growth factor receptor (Homo sapiens) (UniProt P04629); conditions: at 1 µM
Chain of High affinity nerve growth factor receptor (Homo sapiens) (P04629 33-796 limits assumed): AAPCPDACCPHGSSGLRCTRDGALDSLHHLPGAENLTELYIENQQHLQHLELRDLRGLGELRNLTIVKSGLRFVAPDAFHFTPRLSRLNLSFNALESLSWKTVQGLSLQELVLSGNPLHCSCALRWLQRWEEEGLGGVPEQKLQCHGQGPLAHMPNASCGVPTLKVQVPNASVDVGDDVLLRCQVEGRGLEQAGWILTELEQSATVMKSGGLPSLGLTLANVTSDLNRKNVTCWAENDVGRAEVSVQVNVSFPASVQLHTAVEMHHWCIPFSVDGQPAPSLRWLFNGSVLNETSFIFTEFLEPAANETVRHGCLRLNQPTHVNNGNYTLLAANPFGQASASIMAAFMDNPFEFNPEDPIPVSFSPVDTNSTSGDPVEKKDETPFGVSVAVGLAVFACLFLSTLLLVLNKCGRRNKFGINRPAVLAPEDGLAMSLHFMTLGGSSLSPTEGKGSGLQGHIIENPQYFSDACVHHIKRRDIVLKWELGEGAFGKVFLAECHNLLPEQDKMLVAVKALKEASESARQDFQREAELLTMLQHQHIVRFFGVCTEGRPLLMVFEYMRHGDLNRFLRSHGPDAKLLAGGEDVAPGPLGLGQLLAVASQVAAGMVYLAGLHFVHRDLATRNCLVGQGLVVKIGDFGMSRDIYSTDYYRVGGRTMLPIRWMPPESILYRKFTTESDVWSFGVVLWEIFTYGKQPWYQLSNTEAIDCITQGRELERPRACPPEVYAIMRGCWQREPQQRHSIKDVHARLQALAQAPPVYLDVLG

[5] = target: High affinity nerve growth factor receptor (Homo sapiens) (UniProt P04629); conditions: at 10 µM
[6] = target: BDNF/NT-3 growth factors receptor (Homo sapiens) (UniProt Q16620); conditions: at 1 µM
Chain of BDNF/NT-3 growth factors receptor (Homo sapiens) (Q16620 32-822 limits assumed): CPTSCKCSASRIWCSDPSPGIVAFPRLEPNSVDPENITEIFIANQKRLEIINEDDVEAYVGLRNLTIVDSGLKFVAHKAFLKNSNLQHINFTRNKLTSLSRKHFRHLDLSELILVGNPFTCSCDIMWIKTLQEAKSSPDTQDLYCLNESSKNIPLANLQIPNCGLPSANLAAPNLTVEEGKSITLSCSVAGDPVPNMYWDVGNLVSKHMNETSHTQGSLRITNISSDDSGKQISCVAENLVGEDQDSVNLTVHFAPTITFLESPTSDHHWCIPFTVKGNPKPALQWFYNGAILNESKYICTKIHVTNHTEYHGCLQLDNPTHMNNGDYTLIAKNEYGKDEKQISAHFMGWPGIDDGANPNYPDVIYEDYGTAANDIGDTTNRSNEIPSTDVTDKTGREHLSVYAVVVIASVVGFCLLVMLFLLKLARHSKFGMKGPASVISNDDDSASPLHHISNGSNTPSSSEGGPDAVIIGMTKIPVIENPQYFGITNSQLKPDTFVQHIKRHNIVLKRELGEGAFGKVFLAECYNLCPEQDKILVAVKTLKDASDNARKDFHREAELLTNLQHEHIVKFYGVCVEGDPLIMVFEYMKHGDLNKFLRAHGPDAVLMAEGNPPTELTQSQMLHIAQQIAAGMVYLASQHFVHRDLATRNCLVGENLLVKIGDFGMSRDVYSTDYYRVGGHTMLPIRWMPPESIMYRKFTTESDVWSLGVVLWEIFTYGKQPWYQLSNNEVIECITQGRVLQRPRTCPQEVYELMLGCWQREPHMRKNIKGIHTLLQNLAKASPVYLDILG

[7] = target: BDNF/NT-3 growth factors receptor (Homo sapiens) (UniProt Q16620); conditions: at 10 µM
[8] = target: T3, Tyrosine-protein kinase TXK (Homo sapiens) (UniProt P42681); conditions: at 1 µM
T3 sequence (whole entry): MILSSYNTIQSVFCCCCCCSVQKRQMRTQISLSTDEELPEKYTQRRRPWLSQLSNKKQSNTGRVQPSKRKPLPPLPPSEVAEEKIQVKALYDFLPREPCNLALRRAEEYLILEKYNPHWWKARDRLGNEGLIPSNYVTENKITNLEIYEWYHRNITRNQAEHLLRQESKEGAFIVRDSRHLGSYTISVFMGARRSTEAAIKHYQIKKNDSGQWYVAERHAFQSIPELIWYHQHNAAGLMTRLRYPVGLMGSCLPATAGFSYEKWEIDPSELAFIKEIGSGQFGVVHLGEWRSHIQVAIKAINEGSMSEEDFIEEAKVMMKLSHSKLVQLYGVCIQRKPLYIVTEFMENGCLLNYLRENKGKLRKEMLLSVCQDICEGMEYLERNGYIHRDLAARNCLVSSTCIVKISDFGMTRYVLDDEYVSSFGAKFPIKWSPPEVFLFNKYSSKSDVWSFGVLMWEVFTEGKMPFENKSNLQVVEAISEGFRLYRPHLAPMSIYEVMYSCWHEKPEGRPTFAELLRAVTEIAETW

[9] = target: T3, Tyrosine-protein kinase TXK (Homo sapiens); conditions: at 10 µM
[10] = target: Serine/threonine-protein kinase VRK2 (Homo sapiens) (UniProt Q86Y07); conditions: at 1 µM
Chain of Serine/threonine-protein kinase VRK2 (Homo sapiens) (Q86Y07 whole entry): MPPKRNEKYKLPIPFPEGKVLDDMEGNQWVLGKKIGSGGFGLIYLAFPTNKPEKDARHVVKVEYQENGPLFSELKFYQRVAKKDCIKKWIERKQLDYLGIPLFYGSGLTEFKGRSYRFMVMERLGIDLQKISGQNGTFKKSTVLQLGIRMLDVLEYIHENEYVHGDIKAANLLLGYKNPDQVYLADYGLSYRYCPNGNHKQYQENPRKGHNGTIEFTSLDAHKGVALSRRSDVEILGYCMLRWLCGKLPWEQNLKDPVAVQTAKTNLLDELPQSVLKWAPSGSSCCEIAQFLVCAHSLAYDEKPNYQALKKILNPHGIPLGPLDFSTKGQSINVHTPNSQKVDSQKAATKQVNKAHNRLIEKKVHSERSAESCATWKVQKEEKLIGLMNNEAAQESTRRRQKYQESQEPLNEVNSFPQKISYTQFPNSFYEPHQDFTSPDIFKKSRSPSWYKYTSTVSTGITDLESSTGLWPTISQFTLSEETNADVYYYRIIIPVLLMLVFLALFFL

[11] = target: Serine/threonine-protein kinase VRK2 (Homo sapiens) (UniProt Q86Y07); conditions: at 10 µM
[12] = target: Angiopoietin-1 receptor (Homo sapiens) (UniProt Q02763); conditions: at 1 µM
[13] = target: T4, Serine/threonine-protein kinase ULK3 (Homo sapiens) (UniProt Q6PHR2); conditions: at 1 µM
T4 sequence (whole entry): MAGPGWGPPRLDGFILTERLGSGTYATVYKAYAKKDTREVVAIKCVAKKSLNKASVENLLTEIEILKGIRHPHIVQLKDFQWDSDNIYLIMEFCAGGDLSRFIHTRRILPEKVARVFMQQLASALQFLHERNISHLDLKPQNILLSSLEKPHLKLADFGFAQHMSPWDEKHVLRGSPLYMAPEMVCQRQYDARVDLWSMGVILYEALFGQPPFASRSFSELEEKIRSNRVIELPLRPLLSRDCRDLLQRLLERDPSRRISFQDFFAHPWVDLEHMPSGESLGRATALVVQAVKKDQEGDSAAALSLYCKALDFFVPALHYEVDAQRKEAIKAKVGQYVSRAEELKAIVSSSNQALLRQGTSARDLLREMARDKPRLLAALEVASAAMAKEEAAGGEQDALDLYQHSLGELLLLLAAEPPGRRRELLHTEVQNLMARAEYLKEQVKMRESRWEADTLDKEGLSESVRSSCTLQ

[14] = target: T4, Serine/threonine-protein kinase ULK3 (Homo sapiens); conditions: at 10 µM
[15] = target: T1, Testis-specific serine/threonine-protein kinase 1 (Homo sapiens); conditions: at 10 µM
[16] = target: T5, Tyrosine-protein kinase Tec (Homo sapiens) (UniProt P42680); conditions: at 1 µM
T5 sequence (whole entry): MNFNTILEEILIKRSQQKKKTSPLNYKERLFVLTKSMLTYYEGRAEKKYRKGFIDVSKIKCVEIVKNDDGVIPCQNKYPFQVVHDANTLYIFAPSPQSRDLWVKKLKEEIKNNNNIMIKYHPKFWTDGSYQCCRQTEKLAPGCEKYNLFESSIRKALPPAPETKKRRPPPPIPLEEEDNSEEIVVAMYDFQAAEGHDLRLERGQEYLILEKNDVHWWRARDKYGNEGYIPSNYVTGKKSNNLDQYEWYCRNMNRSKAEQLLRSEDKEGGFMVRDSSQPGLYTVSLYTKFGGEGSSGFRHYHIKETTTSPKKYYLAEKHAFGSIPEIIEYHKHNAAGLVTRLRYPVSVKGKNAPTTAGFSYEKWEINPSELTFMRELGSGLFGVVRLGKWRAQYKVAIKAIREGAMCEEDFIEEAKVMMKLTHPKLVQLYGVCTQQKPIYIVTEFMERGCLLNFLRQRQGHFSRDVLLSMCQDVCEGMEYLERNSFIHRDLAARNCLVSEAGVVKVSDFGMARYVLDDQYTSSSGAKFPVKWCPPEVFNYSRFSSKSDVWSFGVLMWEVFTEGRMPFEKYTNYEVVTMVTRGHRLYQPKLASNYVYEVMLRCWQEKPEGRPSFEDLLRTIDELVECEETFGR

[17] = target: T5, Tyrosine-protein kinase Tec (Homo sapiens); conditions: at 10 µM
[18] = target: T6, Serine/threonine-protein kinase ULK2 (Homo sapiens) (UniProt Q8IYT8); conditions: at 1 µM
T6 sequence (whole entry): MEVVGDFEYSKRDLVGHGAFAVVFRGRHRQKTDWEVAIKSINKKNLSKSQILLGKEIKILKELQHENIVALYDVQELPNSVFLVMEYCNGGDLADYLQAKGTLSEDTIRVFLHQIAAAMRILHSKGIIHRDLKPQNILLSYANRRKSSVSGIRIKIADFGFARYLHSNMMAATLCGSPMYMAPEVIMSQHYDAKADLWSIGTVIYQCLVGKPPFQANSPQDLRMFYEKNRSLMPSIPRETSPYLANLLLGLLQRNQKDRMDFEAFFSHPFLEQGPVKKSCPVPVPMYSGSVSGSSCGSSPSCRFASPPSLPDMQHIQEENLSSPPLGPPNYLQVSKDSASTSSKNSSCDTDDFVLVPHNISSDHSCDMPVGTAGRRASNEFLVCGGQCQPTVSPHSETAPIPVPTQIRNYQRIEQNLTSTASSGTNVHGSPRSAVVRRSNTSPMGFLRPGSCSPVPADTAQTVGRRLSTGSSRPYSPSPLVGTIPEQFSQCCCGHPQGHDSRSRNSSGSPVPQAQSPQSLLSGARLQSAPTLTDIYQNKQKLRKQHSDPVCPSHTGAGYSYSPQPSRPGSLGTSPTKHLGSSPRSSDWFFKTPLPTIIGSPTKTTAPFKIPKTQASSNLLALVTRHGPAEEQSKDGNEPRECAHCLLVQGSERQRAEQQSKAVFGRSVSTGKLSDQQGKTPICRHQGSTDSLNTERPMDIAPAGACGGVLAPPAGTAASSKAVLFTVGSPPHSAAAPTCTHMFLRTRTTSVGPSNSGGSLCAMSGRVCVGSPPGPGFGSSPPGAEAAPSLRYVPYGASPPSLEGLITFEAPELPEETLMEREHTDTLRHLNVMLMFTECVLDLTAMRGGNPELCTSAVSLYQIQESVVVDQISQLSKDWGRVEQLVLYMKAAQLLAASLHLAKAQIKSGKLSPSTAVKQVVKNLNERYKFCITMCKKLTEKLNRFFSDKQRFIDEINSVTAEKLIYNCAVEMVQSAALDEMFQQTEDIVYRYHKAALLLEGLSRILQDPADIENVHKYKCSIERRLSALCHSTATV

[19] = target: T6, Serine/threonine-protein kinase ULK2 (Homo sapiens); conditions: at 10 µM
[20] = target: Serine/threonine-protein kinase WNK2 (Homo sapiens) (UniProt Q9Y3S1); conditions: at 1 µM;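 also: residual WNK2 kinase activity expressed as percent of uninhibited control, assayed in MOPS buffer at pH 7.0 containing EDTA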

Row | SMILES | residual activity [1] [%] | residual activity [2] [%] | residual activity [3] [%] | residual activity [4] [%] | residual activity [5] [%] | residual activity [6] [%] | residual activity [7] [%] | residual activity [8] [%] | residual activity [9] [%] | residual activity [10] | residual activity [11] [%] | residual activity [12] [%] | residual activity [13] [%] | residual activity [14] [%] | residual activity [15] [%] | residual activity [16] [%] | residual activity [17] [%] | residual activity [18] [%] | residual activity [19] [%] | residual activity [20]
1 | O=C1Nc2ccccc2/C1=C\c1c(Cl)[nH]c2ccccc12 | 81 | 78 | 47 | 85 | 34 | 87 | 57 | 83 | 74 | 76% (inactive) | 28 |  |  |  |  |  |  |  |  | 
2 | O=C(Nc1nc2ccccc2n1CCN1CCOCC1)c1cccc([N+](=O)[O-])c1 |  | 87 | 40 | 20 | 29 | 46 | 15 | 104 | 77 |  |  | 80 | 103 | 83 |  |  |  |  |  | 
3 | O=C(c1cc2cc(O)ccc2[nH]1)c1cc2cc(O)ccc2[nH]1 |  | 65 | 75 | 13 | 1 | 56 | -12 | 64 | 22 | 72% (inactive) | 37 | 67 | 73 | 22 | 56 | 58 | 21 | 82 | 38 | 83% (inactive)
4 | COc1cc2ncnc(Nc3cccc(Cl)c3)c2cc1OC |  |  | 83 | 88 | 55 | 50 | 61 | 87 | 49 | 102% (inactive) | 74 | 111 | 102 | 79 | 80 |  | 43 | 104 | 100 | 
5 | COc1ccc(CNC(=O)Nc2ncc([N+](=O)[O-])s2)cc1 |  |  |  |  |  |  | 110 | 67 | 74 |  |  |  |  |  |  | 102 |  |  |  | 
6 | N#Cc1c(NC(=O)c2cccc3ccccc23)sc2c1CCCC2 |  |  |  | 81 | 87 |  |  | 90 | 80 |  |  |  |  |  |  | 94 | 69 |  |  | 
7 | Oc1cccc(-c2nc(N3CCOCC3)c3oc4ncccc4c3n2)c1 |  | 74 | 59 | 93 | 118 |  |  | 93 | 92 |  | 89 | 80 |  | 92 |  |  |  |  | 81 | 
8 | Fc1ccc(-c2nc3n(c2-c2ccncc2)CCS3)cc1 |  | 86 | 124 |  | 88 |  |  | 93 |  |  | 80 | 128 |  |  |  |  |  |  |  | 
9 | O=C1NC(=O)C(c2cn(CCCn3ccnc3)c3ccccc23)=C1Nc1ccccc1 |  |  | 32 | 1 | 9 | 44 | 18 |  |  |  |  | 55 |  |  |  |  |  |  |  | 
10 | Cc1cc(C)c(/C=C2\C(=O)Nc3ccccc32)[nH]1 |  |  | 82 | 1 | 0 | 40 | -7 | 103 |  | 98% (inactive) | 68 | 74 |  |  | 75 | 100 |  |  |  | 
